Data from PubChem BioAssay AID602270 (The Scripps Research Institute Molecular Screening Center, 2012).
The list shows a part of the results. Activity calls are given as the source filed them. Rule as the data show it: active = activation above about 4%; inactive = the rest.

Each molecule was assayed on Methionine sulfoxide reductase A (Bos taurus) (assay: methionine sulfoxide reductase A activation – biochemical, absorbance, bovine, HTS, confirmation (AID 602270;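 also: enzyme coupled to thioredoxin and thioredoxin reductase with NADPH; 0% = vehicle wells and 100% = reference activator wells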)). Conditions: purified bovine MsrA, absorbance read-out; at 10.6 µM; hits give high values.

activation, active:
CCN(CC)CCCC(C)n1c2nc(=O)[nH]c(=O)c-2nc2cc(Cl)ccc21 (centres undefined) 8.41%
COc1cc(NC(=O)COC(=O)c2ccc([N+](=O)[O-])s2)cc(OC)c1OC 4.75%
NC1=CC(=O)C(=O)c2cccnc21 5.78%
O=C(NC1=CC(=O)c2ccccc2C1=O)c1ccccc1 14.4%

activation, inactive:
O=C(O)/C=C/c1cn(Cc2ccccc2)nc1-c1cccs1 -1.62%
Cn1nnnc1SCC(=O)N1CCN(Cc2ccccc2)CC1 -1.94%
Cc1ccc(S(=O)(=O)n2nc(OC(=O)C(C)(C)C)cc2N)cc1 -1.8%
O=C(O)Cc1ccc(NC(=O)C2CCCCC2C(=O)O)cc1 (centres undefined) -1.24%
O=C(O)C1CCCCC1C(=O)Nc1ccc(Cl)cc1 (centres undefined) -0.71%
COc1cc(OC)c(C(=O)NCc2ccc3c(c2)OCO3)cc1OC 2.87%
COc1ccc(C(=O)COC(=O)c2ccc([N+](=O)[O-])s2)cc1OC 2.35%
CCN(CC(=O)Nc1ccccc1OC)C(=O)CC1CC2CCC1C2 (centres undefined) 0.76%
O=C(CSc1n[nH]c(-c2cccs2)n1)N1CCCCC1 -1.33%
O=C(CCN1CCN(c2ccccc2)CC1)NNC(=S)Nc1ccccc1 -0.61%
O=C1C(Sc2cccc(F)c2)=C[C@@]2(O)CC[C@@H](O)[C@]1(Sc1cccc(F)c1)[C@H]2O -4.14%
CCc1ccc(NC(=O)CSc2nnc(-c3cnccn3)n2Cc2ccco2)cc1 -1.98%
CCOc1ccccc1OCCCNCc1ccccc1 -4.03%
COc1ccc(Cl)cc1NS(=O)(=O)c1cccc(C(=O)NCC2CCCO2)c1 (centres undefined) 2.13%
CC(=O)NC(Cc1c[nH]c2ccccc12)C(=O)O (centres undefined) -0.4%
O=c1c2cc(Br)ccc2nc(-c2cccc(Cl)c2)n1O -1.14%
COc1ccc([C@H]2CC(=O)C=C(/C=C/c3ccccc3)C2)cc1 -2.68%
Cc1ccc(COC(=O)CN2C(=O)NC3(CCCC3)C2=O)cc1 -1.66%
CCCCNC(=O)OC(C)CNC(=O)OC (centres undefined) -2.15%
Cc1noc(NS(=O)(=O)c2ccc(NC(=O)C34CCC(CC3)C4)cc2)c1C -0.66%
